This passage reports max response results from PubChem BioAssay AID2314 (National Center for Advancing Translational Sciences (NCATS), 2010).

The campaign covered roughly 300,000 compounds. About 37,000 (12%) were called active. This excerpt belongs to a sample that is enriched for actives. A number with no mark means an inactive call. No stated cut-off is given here; in the data, active means max response mostly above about 13% (no sharp cut-off); inactive means mostly below about 14%.

This assay can be described thus: Cycloheximide Counterscreen for Small Molecule Inhibitors of Shiga Toxin. Further: read at 38.3 µM for the half of the compounds with a filed dose; 0% is about no effect. The conditions noted are these: cell reporter, cycloheximide protein synthesis inhibition counterscreen; hits give high values. Background: A counterscreen serves to expose hits that act by an unwanted route or on another target.
Regarding `CCOC(=O)N1CCC(NC(=O)c2ccc3nc(N4CCOCC4)sc3c2)CC1`, the max response was -1.55%. With `O=C(N/N=C/c1cccnc1)c1cc2ccccc2cc1O`, the max response is 35.6% (active). With `Cc1ccc(-c2noc(CCC(=O)Nc3ccccc3N3CCN(C)CC3)n2)cc1` the figure was 3.85%; with `C/C(=N\c1nc2ccccc2n1C)c1cc(Cl)ccc1O`, -3.14%. The result for `COc1ccc(Cc2n[nH]c(=S)n2NC(=O)Nc2ccc(C)cc2)cc1` reads 37.1% (active). With `COc1cccc(C(=O)Nc2cccnc2)c1OC` the figure was 2.63%; with `Clc1cc(NC2CCCCC2)ncn1`, 3.36%; with `CCCCNS(=O)(=O)c1ccc2nc(SCC(=O)Nc3cc(C)cc(C)c3)[nH]c2c1`, -6.32%.

Regarding `C=CCNC(=O)c1ccc(C)c(Br)c1`, the max response was 5.91%. With `COc1ccc2c(c1)C(NS(=O)(=O)OCC(Cl)(Cl)Cl)CCC2` (stereo not drawn) the figure was 0.921%. On to `Cc1nnc(SCc2cccc(Cl)c2)n(N)c1=O`, for which the max response is 8.39%. With `Cc1ccc(NC(=O)c2cc3ccccc3o2)cc1` the figure was 43.9% (active); with `CCc1ccc(/C=N/NC(=O)c2ccc(OC3CCCC3)cc2)s1`, 12.2%. With `O=C(c1cccc(-n2cccc2)c1)N1CCN(S(=O)(=O)c2ccc(F)cc2)CC1` the figure was 5.03%. With `CN(CC(=O)NCc1ccc(Cl)cc1)S(=O)(=O)c1cccs1` the figure was 10.2% (active); with `C=CCn1c(C2CC(=O)N(c3ccc(C)cc3)C2)nc2ccccc21` (stereo not drawn), -5.17%; with `NC(=O)N1CCc2ccccc21`, -6.54%.

Consider `O=C(NC(Cc1c[nH]c2ccccc12)C(=O)O)/C(=C/c1ccco1)NC(=O)c1ccccc1` (stereo not drawn), for which the max response was 7.91%.

On to `Cc1ccc(NC(=S)NC2CCCC2)cc1`, for which the max response was 26.6% (active). `COC(=O)Cn1cc(/C=C/[N+](=O)[O-])c2ccccc21`: the max response is 0.349%.

Take `CC(OC(=O)c1ccc2ccccc2n1)C(=O)c1ccccc1` (stereo not drawn): the max response is 25.1% (active). The result for `COC(=O)c1c(NC(=O)c2ccc(S(=O)(=O)N3CCOCC3)cc2)sc2c1CCN(C(C)C)C2` reads -1.08%; that for `Cc1sc(NC(=O)C2C3CCC(O3)C2C(=O)O)c(C(=O)OC(C)C)c1-c1ccc(Cl)cc1` (stereo not drawn), -2.64%.

For the compound `C/C(=N/NC(=O)C1COc2ccccc2O1)c1ccco1` (stereo not drawn), the max response was 4.02%. On to `CC(C)=N/N=C1/NC(=O)C(Cc2ccccc2)S1` (stereo not drawn), for which the max response is -3.98%. Turning to `CCCCC(=O)Nc1ccc(C(=O)NCCCn2ccnc2)cc1`, the max response is 3.08%. With `O=C1N(Cc2ccc3c(c2)OCO3)c2ccccc2C1(O)c1c[nH]c2ccccc12` (stereo not drawn) the figure was -2.27%.

As for `O=C1CSC2=NCN(c3ccccc3)CN12`, the max response is 1.46%.

`CC(C)c1ccc(N(C(=O)c2ccco2)C(C(=O)NC2CCCC2)c2cccnc2)cc1` (stereo not drawn): the max response was -5.72%. As to `COc1ccccc1NC(=O)CCC(=O)OC(C)C(=O)c1ccccc1` (stereo not drawn), the max response was -2.18%.

Take `O=C(CS(=O)(=O)Cc1ccccc1)NCC1CCCO1` (stereo not drawn): the max response is -0.705%. Regarding `Clc1ccc(-c2nc3ccccn3c2CN2CCSCC2)cc1`, the max response was 12.2%. The result for `COc1ccc(NC(=O)C(C)SCc2ccccc2)cc1` (stereo not drawn) reads 23%; that for `O=C(CSc1ccccc1)Nc1cc(Cl)ccc1Oc1ccccc1`, -2.3%; that for `O=C(CC1CCCCC1)NCc1ccco1`, -1.2%. The result for `CC(O)c1ccc(OCCN(C)c2ccccn2)cc1` (stereo not drawn) reads 55.9% (active); that for `CCOc1cc(/C=C2/C(=N)N3OC(C)=CC3=NC2=O)ccc1OC`, 4.64%. The result for `C/C=C/c1ccc(OCC(O)CN2CCCCCCC2)c(OC)c1` (stereo not drawn) reads 9.28%; that for `COc1ccc2cc(CCl)c(Cl)nc2c1`, 27% (active). On to `Cc1ccc(-c2csc(NNC(=O)c3ccccc3)n2)cc1`, for which the max response was -2.93%.

As for `CCCCCCCCCCCCN=C(N)N`, the max response is 13.5% (active). With `COc1ccc(OC)c(S(=O)(=O)N2CCCC(C(=O)NCCc3ccccc3)C2)c1` (stereo not drawn) the figure was 8.7%; with `CC12CCC(C(=O)N(NC(=O)c3ccccc3O)C1=O)C2(C)C` (stereo not drawn), 11.2% (active); with `CSCc1nnc(NC(=O)c2ccc(S(=O)(=O)N3CCCCC3C)cc2)o1` (stereo not drawn), -2.84%.

In the case of `O=c1[nH]c(CN2CCN(S(=O)(=O)c3ccc4c(c3)OCCO4)CC2)nc2sc3c(c12)CCCC3`, the max response is -1.21%. For the compound `O=C(COCc1cc(-c2ccc3c(c2)OCO3)on1)N1CCN(c2cccc(Cl)c2)CC1`, the max response was -2.82%. With `CC(C)NS(=O)(=O)c1ccc(NC(=O)C2CCCCC2)cc1` the figure was -0.865%; with `Cc1ccc2c(C)c(C(=O)N(C)Cc3ccncn3)oc2c1C`, -3.14%; with `O=C(O)CCCN1C(=O)C2C3c4ccccc4C(c4ccccc43)[C@@H]2C1=O` (stereo partly drawn), -1.2%.

In the case of `COc1ccccc1-c1nc(C#N)c(N2CCC(C(N)=O)CC2)o1`, the max response is -3.17%. Turning to `O=C(NC1CCCCC1)C1c2ccccc2C(=O)N1Cc1ccco1` (stereo not drawn), the max response is 0.684%. Consider `Cc1cc(-c2ccc(/C=N/n3cnnc3)o2)c([N+](=O)[O-])cc1C`, for which the max response is 12.6%. Regarding `Cc1cccc(C(=O)Nc2ccc(C(=O)/C=C/c3cccs3)cc2)c1`, the max response is 76% (active). The result for `Cc1cccc(C(=O)N2CCC(c3nc4ccccc4s3)CC2)c1` reads -3.16%.

As to `CC(C)CN(Cc1c(O)ccc2c(=O)c(-c3ccccc3)coc12)CC(C)C`, the max response is 8.57%. Turning to `CCc1cc2c(N3CCN(c4nnc(CC)s4)CC3)ncnc2s1`, the max response is -4.57%.

`Cc1cc(NC(=O)CSc2nc3ccccc3n2CC(C)C)no1`: the max response was 16.2%. Turning to `Cc1cccc2c1cnn2C(=O)CCC(=O)NC1CCCCC1`, the max response was 4.44%.
